Screening data as filed in PubChem.
PLAP act: human PLAP activation. P05187. purified PLAP enzyme, luminescent substrate read-out; active compounds read high. activation fold at 20 µM. 96,000 compounds, 1.2% hits. AID 696; in the data active = activation fold above about 2
PostGolgi yeast: growth inhibition of a yeast mutant, post-Golgi transport screen; inhibition, % at 10 µM; 98,000 compounds, 0.9% hits; post-Golgi transport phenotypic cell assay;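 also: yeast cells grown in 1536-well plates; yeast grown about 18 h at 30C before absorbance read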
PostGolgi ctrl: inhibits growth of the yeast control strain; efflux-deficient yeast background strain, growth absorbance A615, 16 h; AID 738; inhibition, % at 10 µM; 98,000 compounds, 5% hits
Cav3 T inh: human Cav3.2 channel inhibition, primary screen | 100,000 compounds, 4% hits | Cav3.2-expressing cells, Fluo-4 calcium fluorescence FDSS; active compounds read low | O95180 | B-score at 10 µM;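 active = single-dose well whose peak fluorescence ratio is a statistical outlier from its plate by either plate-standardised score or position-corrected B-score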
D1 mod: allosteric modulators of human D1 dopamine receptor; P21728; HEK293 D1, CRE-luciferase, dopamine EC30 potentiation; actives deviate in either direction; B-score at 10 µM; 58,000 compounds, 5.9% hits;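 active = luminescence count or its row- and column-corrected plate score outside the 99.7% band of the plate's sample wells, on either side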
hDAT+cocaine: modulates human dopamine transporter uptake under cocaine | LLC-PK1 hDAT cells, [14C]-dopamine uptake with cocaine IC80; actives deviate in either direction | B-score at 10 µM | 110,000 compounds, 1.3% hits | AID 449768;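 active = Z score or B-score, a plate-position-corrected score, falls beyond the plate's 99.7% confidence bounds, in either direction; inactive = both scores lie inside the 99.7% bounds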;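 also: scored against the spread of the other compound wells on the same plate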
Target sequence (Q01959 whole entry, looked up): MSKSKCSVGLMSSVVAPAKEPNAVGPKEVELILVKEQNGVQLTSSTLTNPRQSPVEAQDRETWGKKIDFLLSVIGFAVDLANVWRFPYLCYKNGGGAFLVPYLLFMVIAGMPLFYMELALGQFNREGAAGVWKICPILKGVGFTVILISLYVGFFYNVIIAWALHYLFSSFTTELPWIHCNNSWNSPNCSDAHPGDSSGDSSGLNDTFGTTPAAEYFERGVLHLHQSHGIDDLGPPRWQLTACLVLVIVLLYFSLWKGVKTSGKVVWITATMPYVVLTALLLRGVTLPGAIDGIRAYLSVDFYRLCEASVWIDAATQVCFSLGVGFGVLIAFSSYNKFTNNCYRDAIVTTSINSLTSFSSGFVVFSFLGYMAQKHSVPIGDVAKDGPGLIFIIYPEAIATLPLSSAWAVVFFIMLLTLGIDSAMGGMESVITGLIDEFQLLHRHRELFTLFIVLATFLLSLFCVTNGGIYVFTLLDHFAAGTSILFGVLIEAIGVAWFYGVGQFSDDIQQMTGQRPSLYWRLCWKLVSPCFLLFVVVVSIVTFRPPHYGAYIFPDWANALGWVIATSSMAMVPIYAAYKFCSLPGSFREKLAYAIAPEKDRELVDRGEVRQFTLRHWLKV
An asterisk follows results filed as active; nt = no result shown. A selection: hits, their analogues and other compounds. The true share with any hit is near 12%. Rule as the data show it, unless noted: active = inhibition above about 30%; inactive = the rest.

SMILES	PLAP act	PostGolgi yeast	PostGolgi ctrl	Cav3 T inh	D1 mod	hDAT+cocaine
CC1=C(C(=O)OCC(C)C)C(c2cccc(F)c2)N2C(=O)C(C)SC2=N1 (stereo not drawn)	1.5	3	22	-6.1*	-0.36	2.1
O=C(OCC(=O)N1CCN(C(=O)c2ccco2)CC1)c1ccccc1C(=O)c1ccccc1	1.3	4	3	1.1	-0.014	0.43
O=C(Cc1cccs1)Nc1cccnc1	1	6	-4	1.7	-0.85	0.0019
COc1ccc(Cl)cc1CSc1n[nH]c(C)n1	nt	6	14	0.64	-0.038	-0.72
CCOC(=O)c1nnn(-c2nonc2N)c1CN(CC)CC	1.1	9	-2	0.007	-1.7	-0.4
c1ccc(-n2ncc3c(NCc4cccnc4)ncnc32)cc1	1.2	7	10	0.89	nt	2.6*
CCCCN(C)c1nc(-c2ccco2)c2c(c1C#N)CC(C)(C)OC2	1.6	-8	15	-3.8*	4.4	-0.35
Cc1nn(Cc2cccc(F)c2)c(C)c1NC(=O)c1c([N+](=O)[O-])c(C)nn1C	1	1	1	0.098	nt	0.93
CO/N=C/NC(=O)c1c(OC)ccnc1Oc1cccc(C(F)(F)F)c1	1.2	7	13	2	nt	0.039
O=C(O)CCCN=CC1=C(O)C(C(=O)c2ccccc2)CCC1=O (stereo not drawn)	nt	nt	nt	-1.9	nt	1.8*
Cc1cc(C)n(-c2nc(SCCN(C)C)c3c4c(sc3n2)COC(C)(C)C4)n1	1.5	-8	3	-0.0071	nt	1.2
O=C(NC1CCCCC1)C1CC=CCC1C(=O)OCC(Cl)=C(Cl)Cl (stereo not drawn)	0.9	-8	21	-7.5*	nt	0.29
Cc1cc(F)ccc1S(=O)(=O)Nc1ccccc1C(=O)Nc1ncn[nH]1	2.9*	15	11	-2.9	-1.2	-0.51
Cc1ccc(C)n1-n1c(C)nc2scc(-c3ccccc3)c2c1=O	1.6	-1	5	-6.9*	nt	-0.08
Cc1ccccc1C(=O)N1CCN(c2ncnc3c2cnn3-c2ccccc2)CC1	1	5	-2	1.5	nt	-5.3*
O=C1NC2(CCCC2)N=C1c1ccc(F)cc1	0.8	14	8	-0.28	nt	-8*
Cc1oc(-c2ccccc2Cl)nc1Cn1cccc1C1=NC(c2ccccc2)CO1 (stereo not drawn)	0.9	-10	8	-6.7*	nt	-0.38
O=C(CC1Nc2ccccc2NC1=O)Nc1cc(Cl)cc(Cl)c1 (stereo not drawn)	1.2	12	67*	-2.1	nt	0.02
Cc1ccc(CCNC(=O)C2CCCN(C(=O)c3cc4sccc4n3C)C2)cc1 (stereo not drawn)	1.6	5	4	-4.8*	0.1	-0.96
Cc1ccccc1N1C(=O)c2ccccc2N2C(=O)c3ccccc3C12 (stereo not drawn)	0.9	2	19	-4.3*	nt	0.27
CCn1c(SCc2ccc(Cl)cc2Cl)nc2nc3c(cc2c1=O)CCCC3	1	2	6	-2	nt	-1.8
COc1ccc(O/C(=N\S(=O)(=O)c2ccccc2)c2ccccc2)cc1	0.9	-6	7	-0.24	nt	-0.53
CC/C(=N\NS(C)(=O)=O)c1ccccc1	1	2	3	0.28	nt	-0.011
Oc1cc2c(cc1O)C1c3ccc(O)c(O)c3OCC1(O)C2 (stereo not drawn)	nt	nt	nt	0.51	nt	1.4
O=C(Nc1ccc(Cn2cccn2)cc1)c1ccc(COc2ccccc2Br)cc1	0.9	-8	32*	-3.3	nt	0.26
SMILES	PLAP act	PostGolgi yeast	PostGolgi ctrl	Cav3 T inh	D1 mod	hDAT+cocaine
COc1cc(-c2nnc3sc(-c4cccnc4)nn23)cc(OC)c1OC	nt	nt	nt	nt	1.5	nt
CCOC(=O)Cc1csc(NC(=O)C2CCCN(S(=O)(=O)c3cnc[nH]3)C2)n1 (stereo not drawn)	1.4	-8	14	-0.0099	-0.1	1.7
Cc1csc(SCC(=O)Nc2nc3ccccc3s2)n1	1	-10	12	-3.7	1.3	0.72
Cc1ccccc1NC(=O)C1CCN(c2cc(-c3ccccc3)nc3ncnn23)CC1	nt	nt	nt	2.7	nt	0.025
CC(C)Oc1ccc(CNCC2(O)CCOC(C)(C)C2)cc1 (stereo not drawn)	nt	-2	-7	0.41	nt	1.2
Cc1[nH]c2ccccc2c1SCC(=O)O	nt	nt	nt	0.052	nt	-0.44
C#CCNC(=O)C1=C[C@H](c2ccc(Br)cc2)C[C@H](OCCCCO)O1	nt	nt	nt	1	nt	0.43
Cc1ccc(Nc2nc(CSc3nnnn3-c3ccccc3)cs2)cc1	1	14	34*	-4*	nt	1.4
CCc1c(C)nc(N)n2c(SCC(=O)N3CCN(c4ccccc4OC)CC3)nnc12	1.7	nt	nt	nt	-1.1	nt
O=C(Nc1ccc2snnc2c1)Nc1cccc2ccccc12	0.9	6	49*	-0.81	nt	0.27
Cc1cccc(OCC(=O)NNC(=O)CSc2ncc(C#N)c(N)n2)c1	2*	0	4	0.29	nt	0.2
Cc1nc(NS(=O)(=O)c2ccc(Br)cc2)c2c3c(sc2n1)CCC3	1.1	-4	33*	-4.6*	nt	-0.52
CCOc1c(Br)cc(CNc2ncn[nH]2)cc1OC	1.7	11	4	0.78	0.54	-0.46
CC(C)(C)OC(=O)N1CCC2(CC1)Oc1ccc(F)cc1C(=O)C21CC(c2ccc(Cl)cc2)=NO1 (stereo not drawn)	nt	nt	nt	-0.33	nt	-0.11
COc1cc(CC(=O)Nc2ccc(S(=O)(=O)N(C)C)cc2)cc(OC)c1OC	1.5	2	5	-0.13	0.032	0.69
COC(=O)c1ccccc1NC(=O)CSCC(=O)Nc1ccc(F)cc1	1.1	-9	8	-0.0045	nt	-0.54
Cc1cc(C(=O)CN2C(=O)NC(c3ccccc3)(c3ccccc3)C2=O)c(C)n1Cc1ccco1	1.6	6	10	-8.6*	0.26	0.081
COc1ccc(C(C)=O)c(Oc2nc(CN3CCOCC3)nc3scc(-c4cccs4)c23)c1	1.4	5	42*	-1.9	0.72	-0.73
Cc1cc(NC(=O)CCCC(=O)NCc2cccs2)no1	1	-1	5	0.97	-0.14	-0.11
COc1cccc(-c2nnc3sc(-c4ccccc4)nn23)c1	0.9	nt	nt	-0.00093	nt	0.47
Cc1noc(C)c1CSc1nnnn1-c1ccc(Cl)cc1	1.4	18	30*	0.5	-1.1	-0.17
CCN(CC)S(=O)(=O)c1ccc(C(=O)Nc2ncn(Cc3ccccc3)n2)cc1	1.3	3	21	0.64	nt	-0.8
COc1ccc(-c2nc(Cn3c(SCc4ccc(F)cc4)nc4ccncc43)c(C)o2)cc1OC	1.7	-9	11	-1.1	nt	3.1*
c1ccc2c(N3CCOCC3)nc(-c3ccncc3)nc2c1	nt	7	9	nt	nt	-0.3
COc1cccc(CNc2nn[nH]n2)c1OC	1.1	-28	-5	0.18	0.11	-0.54
SMILES	PLAP act	PostGolgi yeast	PostGolgi ctrl	Cav3 T inh	D1 mod	hDAT+cocaine
Nn1c(=O)c2ccccc2n2c(SCc3ccc(C(F)(F)F)cc3)nnc12	1.4	-3	1	1.1	nt	1.3
N#CC1=C(N)Oc2cc3c(cc2C1c1ccc(Cl)cc1)OCO3 (stereo not drawn)	0.8	-4	30*	-0.49	-1.8	-0.6
Cc1ccc(N2C(=O)[C@@H]3Cc4ccccc4CN3C2=O)cc1	0.7	1	36*	-0.16	0.56	-0.044
CC(C)CCN1CC(O)=C(c2nc3ccccc3[nH]2)C1=N	1.4	29	24	-0.73	nt	-0.32
COc1ccc(CCNC(=O)c2cc3sc(Cl)cc3n2C)cc1OC	1.9	14	10	nt	-0.34	2.3*
CCCCCOC(=O)Cn1c(=O)oc2ccccc21	1	1	3	0.43	-0.047	1.7
